# Most compounds without a hit are left out; they make up all but 6.6% or so of the library.
# Beta apoptosis = beta cell apoptosis inhibition; actives 0.8% (n = 300,000); AID 435005; protection from apoptosis, % (no concentration beside the values); INS-1E cytokine-induced death, ATP luminescence, 48 h; percent of positive-control rescue, neutral wells zero;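 active means Every replicate reaches about 75%, or at least half do and their mean reaches it too, limit read from the data; inconclusive means At least half of replicates reach the limit but their mean does not; inactive means Under half of replicates reach the limit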;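 further: higher means more ATP so stronger rescue from cytokine killing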
# Gli-Sufu antag = blocks Gli-Sufu signaling in a luciferase reporter; Sufu-KO-LIGHT fibroblasts, Gli luciferase reporter luminescence; inhibition, % at 5 µM; actives 0.74% (n = 340,000); AID 588413;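 active means inhibition above about 55%, limit read from the data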
# Mdm2-MdmX inh = human Mdm2/MdmX binding inhibition. actives 3% (n = 330,000). O15151+Q00987. inhibition, % at 8 µM. SaOS-2 split-luciferase Mdm2/MdmX complementation, luminescence;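 active means inhibition of at least 50% at 8 µM in the primary screen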
# Target sequence (O15151 whole entry, looked up): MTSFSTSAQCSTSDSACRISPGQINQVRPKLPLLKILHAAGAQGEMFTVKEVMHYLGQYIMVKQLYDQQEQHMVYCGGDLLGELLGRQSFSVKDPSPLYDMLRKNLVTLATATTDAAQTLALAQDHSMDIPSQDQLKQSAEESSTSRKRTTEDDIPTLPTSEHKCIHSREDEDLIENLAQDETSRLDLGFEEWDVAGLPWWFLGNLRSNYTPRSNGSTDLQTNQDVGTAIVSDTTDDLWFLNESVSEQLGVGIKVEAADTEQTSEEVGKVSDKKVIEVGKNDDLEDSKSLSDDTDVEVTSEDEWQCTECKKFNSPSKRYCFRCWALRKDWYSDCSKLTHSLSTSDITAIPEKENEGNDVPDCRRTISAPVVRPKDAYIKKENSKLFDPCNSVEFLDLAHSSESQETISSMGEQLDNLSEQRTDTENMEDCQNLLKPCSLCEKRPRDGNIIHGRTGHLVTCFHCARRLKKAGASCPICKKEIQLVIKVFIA
# Target sequence (Q00987 whole entry, looked up): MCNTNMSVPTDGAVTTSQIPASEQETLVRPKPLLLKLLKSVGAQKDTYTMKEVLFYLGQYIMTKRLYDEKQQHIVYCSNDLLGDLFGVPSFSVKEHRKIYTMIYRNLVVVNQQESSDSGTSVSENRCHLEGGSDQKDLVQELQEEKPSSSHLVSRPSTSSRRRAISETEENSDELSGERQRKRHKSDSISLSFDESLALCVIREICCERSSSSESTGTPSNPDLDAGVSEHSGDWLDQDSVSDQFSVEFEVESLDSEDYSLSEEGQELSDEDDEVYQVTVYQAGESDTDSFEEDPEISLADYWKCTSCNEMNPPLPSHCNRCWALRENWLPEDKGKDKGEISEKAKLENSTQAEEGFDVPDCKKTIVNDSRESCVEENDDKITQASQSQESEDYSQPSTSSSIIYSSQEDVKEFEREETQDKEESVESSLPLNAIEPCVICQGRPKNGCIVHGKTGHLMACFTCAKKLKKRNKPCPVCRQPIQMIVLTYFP
# CSC inhib = cancer stem cell inhibition | cancer stem cell-like cells viability, luminescence | inhibition, % at 7.5 µM | actives 1.1% (n = 300,000); in the data active means inhibition above about 75%; inconclusive means no clear call, values can overlap the other calls; tested in HMLE shEcad cells
# MPTP inh = blocks calcium-induced mitochondrial swelling. isolated mouse mitochondria, Ca2+ swelling absorbance, 30 min. inhibition, % at 10 µM. actives 1.4% (n = 360,000). AID 602449;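 active means inhibition of 50% or more, scaled per plate between neutral and stimulator controls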
# GRIN3A LBD mod = NR3A (human) ligand-binding domain modulation; actives 2.5% (n = 340,000); Tm shift relative to glycine control, % at 25 µM; NR3A LBD differential scanning fluorimetry, Tm shift; 0% = protein alone, 100% = glycine-bound protein;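 active means melting temperature shift of at least 10% of the positive control shift, at one fixed dose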
# Mdm2 MdmX conf = confirmation of human Mdm2/MdmX interaction inhibitors; inhibition, % at 8 µM; actives 55% (n = 10,000); Mdm2-MdmX binding, luminescent assay; shares compounds with Mdm2-MdmX inh; in the data active means inhibition above about 40%
# FLuc counter = counter-screen for Mdm2/MdmX inhibitors: full-length luciferase. shares compounds with Mdm2-MdmX inh. SaOS-2 full-length luciferase counterscreen, luminescence. inhibition, % at 8 µM. actives 77% (n = 6,200);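 active means mean inhibition at 8 µM reaching about 37%, which flags the compound as non-specific, limit read from the data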;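 further: p53-null SaOS-2 cells with luciferase driven by a doxycycline-inducible promoter; compound on cells about two nights before reading with doxycycline added after day one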
# Hits are given with their value; n = inactive; u = inconclusive; x = no result shown.
SMILES,Beta apoptosis,Gli-Sufu antag,Mdm2-MdmX inh,CSC inhib,MPTP inh,GRIN3A LBD mod,Mdm2 MdmX conf,FLuc counter
Cc1ccc(NC(=O)COC(=O)CNC(=O)c2ccco2)cc1,n,n,n,n,n,n,x,x
O=C(COc1ccc(Oc2ccccc2)cc1)NCc1cn2ccccc2n1,n,n,56,n,n,n,57,73
COc1cccc(-c2sc3ccccc3c2-c2ccc(OCCN(C)C)cc2)c1,n,n,100,104,n,n,n,x
CCCCCCN1C[C@@H](n2cc(COC(=O)c3ccccc3)nn2)[C@H](O)C[C@@H]1c1ccc(Cl)cc1,x,x,x,x,n,x,x,x
O=C(Nc1ccc(-c2csc(Nc3ccc(Cl)cc3)n2)cc1)c1cc([N+](=O)[O-])cc(C(F)(F)F)c1,n,n,71.2,148.7,n,20.0,n,x
COc1ccc([C@H]2/C=C\CN(C(=O)c3ccc(C)cc3)[C@@H](C)C(=O)N2Cc2ccc(F)cc2)cc1,n,n,n,x,n,n,x,x
COCCSc1nc(N)c(NC(=O)c2ccco2)c(=O)[nH]1,x,n,n,n,n,n,x,x
Cc1cc2sc3ccc(C#CC4(O)CCCCC4)cc3c(=O)c2cc1C,n,x,94,n,n,n,97,54
Cc1cc2c(=O)n(C)c(SCC(=O)Nc3cccc(F)c3)nc2s1,n,n,n,n,n,n,x,x
COc1ccc(-c2nc(NC(=O)c3ccccc3)sc2-c2ccc([N+](=O)[O-])cc2)cc1,n,n,64,n,n,n,n,x
CCOC(=O)c1ccc(NC(=O)c2ccccc2)cc1,n,n,n,n,n,n,x,x
Clc1ccc(NNc2ccnc3cc(Cl)ccc23)cc1,n,n,n,n,n,n,x,x
CC(OC(=O)Nc1cccc(Cl)c1)C(=O)O (stereo not given),n,n,n,n,n,x,x,x
O=C1NC[C@H](c2ccccc2)OC(=O)[C@H](Cc2ccc(F)cc2)C/C=C\C[C@H]1CC(=O)N(CCO)Cc1ccccc1,n,n,81,n,n,n,63,47
N#CC1=C(N)Oc2cc(N)ccc2C1c1cccc(F)c1 (stereo not given),n,n,54,n,n,n,44,65
Cc1ccc(NC(=O)CC(=O)Nc2ccc(C)c(C)c2)cc1C,n,n,n,x,n,n,x,x
COc1ccc(CCN(C)C(=O)c2cc(-c3ccccc3)nc3ccccc23)cc1OC,n,n,n,n,n,n,x,x
CCC(C)[C@H](NC(=O)N1CC(=O)Nc2ccccc21)C(=O)Nc1ccccc1C (stereo not given in full),x,n,67,n,n,n,64,39
Cc1ccc(NC(=S)NCCC2=CCCCC2)cc1,n,n,n,n,n,n,x,x
Cc1cc(C)c(NC(=O)c2ccc[n+](Cc3ccc([N+](=O)[O-])cc3)c2)c(C)c1,n,n,n,n,n,n,x,x
Cn1cc([N+](=O)[O-])c(C(=O)Nc2nccs2)n1,n,n,57.2,n,n,n,n,x
CCN(CC)C(=O)c1csc([C@@H]2O[C@H](CO)[C@H](O)[C@H](O)[C@H]2O)n1,x,x,x,x,n,x,x,x
COC(=O)c1[nH]c2c(c1C)C(=O)CC(c1cccs1)C2 (stereo not given),n,n,60,n,n,n,58,74
O=C(CC1C[C@H](C(=O)N2CCOCC2)[C@@]2(CCC3CCCC3)c3[nH]c4ccccc4c3CCN2C1=O)NCC12CC3CC(CC(C3)C1)C2 (stereo not given in full),n,n,84.0,x,n,n,67.8,37.6
O=C(N/N=C/c1ccccc1O)c1cccc2ccccc12,x,n,53,x,n,n,53,46
SMILES,Beta apoptosis,Gli-Sufu antag,Mdm2-MdmX inh,CSC inhib,MPTP inh,GRIN3A LBD mod,Mdm2 MdmX conf,FLuc counter
CC(=O)Nc1nc2ccccc2n1Cc1ccccc1C,n,n,79.3,x,n,n,58.6,71.0
CC(C)Cn1c(N)c(C(=O)COC(=O)c2cc(-c3ccccc3)nc3ccccc23)c(=O)n(C)c1=O,n,n,n,n,n,n,x,x
Cc1ccc(NC(=O)/C(C#N)=C/c2cn(CC(=O)NCc3ccco3)c3ccccc23)cc1C,n,n,68.3,n,n,n,49.9,75.2
Oc1c(I)cc(Cl)c2cccnc12,n,n,92,84,n,n,58,51
CCC1CCCCN1S(=O)(=O)c1ccc(C(=O)N(CCCN(C)C)c2nc3cc4c(cc3s2)OCO4)cc1 (stereo not given),n,n,63.0,n,n,n,43.0,58.5
COc1ccc(NC(=O)NNC(=O)CCc2ccc(O)c(O)c2)cc1OC,n,n,n,n,n,n,x,x
Cn1c(N)c(C(=O)COC(=O)c2cc(-c3ccccc3)nc3ccccc23)c(=O)n(C)c1=O,n,x,66.4,n,x,x,n,60.3
CCCCN1C(=O)C(CC(=O)NCC2CCCCC2)CC(C(=O)N(CC)CC)=C1C (stereo not given),x,x,x,x,n,x,x,x
COc1cc2c(cc1OC)CN(c1nc(CN3CCOCC3)nc3sc4c(c13)CCC(C)C4)CC2 (stereo not given),n,n,64,n,n,n,n,74
COc1ccc(-c2cc(C(F)F)n3ncc(C(=O)Nc4cc(C)on4)c3n2)cc1,n,n,59,n,n,n,n,x
CCOc1ccc(N2C(=O)Nc3ccc(Br)cc3C2(O)C(=O)NCCN(C)C)cc1 (stereo not given),n,n,n,n,n,n,x,x
O=C1NC[C@H](c2ccccc2)OC(=O)[C@@H](Cc2ccc(F)cc2)C/C=C\C[C@H]1CC(=O)N(CCO)Cc1ccccc1,n,n,85,n,n,n,79,51
Cc1ccc(NC(=O)C2CCCN2C(=O)NC2CCCCC2)cc1 (stereo not given),n,n,n,n,n,n,x,x
COc1cccc(/C=N/NC(=O)CNC(=O)COc2ccccc2)c1O,n,n,n,n,n,n,x,x
CSc1ncnc2c1ncn2CCCNCc1ccc(C)o1,x,x,x,x,n,x,x,x
O=C(Cn1nnc(-c2ccccc2NC(=O)c2ccccc2F)n1)NCc1ccco1,x,n,50,n,n,n,n,x
COc1ccc(C2CC(c3cccc(Cl)c3)=NN2c2ccc(S(N)(=O)=O)cc2)cc1 (stereo not given),x,n,68,x,n,28,n,x
